# Source: the supplement of paper PMC9694430
# How the values were obtained:
# Experiment in all cases: thermal shift delta Tm vs DMSO control; higher = stronger stabilization (binding)
# Settings in all cases: 12.5 µM; protein concentration 2 µM
# LOC_OS01G01410-cb001 = system: LOC_OS01G01410-cb001
# In short: (§1)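 Heating from 25°C to 95°C at 0.05°C/s, fluorescence was recorded for 19.5 μl wells of 2 μM E. coli-expressed, purified rice kinase domain in 100 mM potassium phosphate pH 7.5, 150 mM NaCl, 10% glycerol and 5 × SYPRO Orange with compound in DMSO. Boltzmann fits gave melting temperatures for this differential scanning fluorimetry assay. The shift reported is the mean of three replicates against the DMSO-only protein.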
# LOC_OS01G02750-cb003 = system: LOC_OS01G02750-cb003
# In short: as §1
# LOC_OS01G10900-cb004 = system: LOC_OS01G10900-cb004
# In short: as §1
# LOC_OS01G13800-cb001 = system: LOC_OS01G13800-cb001
# In short: as §1
# LOC_OS01G14860-cb001 = system: LOC_OS01G14860-cb001
# In short: as §1
# LOC_OS01G21960-cb002 = system: LOC_OS01G21960-cb002
# In short: as §1
# LOC_OS01G39600-cb002 = system: LOC_OS01G39600-cb002
# In short: as §1
# LOC_OS01G48390-cb002 = system: LOC_OS01G48390-cb002
# In short: as §1
# LOC_OS01G51400-cb002 = system: LOC_OS01G51400-cb002
# In short: as §1
# LOC_OS01G52050-cb004 = system: T1, LOC_OS01G52050-cb004
# T1 sequence (whole entry): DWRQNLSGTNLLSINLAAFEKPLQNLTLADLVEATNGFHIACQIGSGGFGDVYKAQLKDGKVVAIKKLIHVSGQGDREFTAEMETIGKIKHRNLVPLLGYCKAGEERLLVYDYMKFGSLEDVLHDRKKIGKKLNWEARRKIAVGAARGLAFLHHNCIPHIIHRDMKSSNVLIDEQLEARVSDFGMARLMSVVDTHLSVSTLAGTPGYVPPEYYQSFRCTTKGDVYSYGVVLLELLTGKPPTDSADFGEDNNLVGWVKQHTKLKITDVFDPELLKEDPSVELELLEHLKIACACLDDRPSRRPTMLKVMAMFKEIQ
# In short: as §1
# LOC_OS01G57100-cb003 = system: LOC_OS01G57100-cb003
# In short: as §1
# LOC_OS01G60330-cb001 = system: LOC_OS01G60330-cb001
# In short: as §1
# LOC_OS01G60700-cb002 = system: LOC_OS01G60700-cb002
# In short: as §1
# LOC_OS01G63280-cb003 = system: LOC_OS01G63280-cb003
# In short: as §1
# LOC_OS01G67340-cb003 = system: LOC_OS01G67340-cb003
# In short: as §1
# LOC_OS01G70970-cb002 = system: LOC_OS01G70970-cb002
# In short: as §1
# LOC_OS02G07810-cb001 = system: LOC_OS02G07810-cb001
# In short: as §1
# LOC_OS02G08530-cb003 = system: LOC_OS02G08530-cb003
# In short: as §1
# LOC_OS02G14120-cb001 = system: LOC_OS02G14120-cb001
# In short: as §1
# LOC_OS02G17970-cb001 = system: LOC_OS02G17970-cb001
# In short: as §1
# 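Also: purified Escherichia coli-expressed rice kinase domain construct.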
Compound,thermal shift delta Tm (LOC_OS01G01410-cb001),thermal shift delta Tm (LOC_OS01G02750-cb003),thermal shift delta Tm (LOC_OS01G10900-cb004),thermal shift delta Tm (LOC_OS01G13800-cb001),thermal shift delta Tm (LOC_OS01G14860-cb001),thermal shift delta Tm (LOC_OS01G21960-cb002),thermal shift delta Tm (LOC_OS01G39600-cb002),thermal shift delta Tm (LOC_OS01G48390-cb002),thermal shift delta Tm (LOC_OS01G51400-cb002),thermal shift delta Tm (LOC_OS01G52050-cb004),thermal shift delta Tm (LOC_OS01G57100-cb003),thermal shift delta Tm (LOC_OS01G60330-cb001),thermal shift delta Tm (LOC_OS01G60700-cb002),thermal shift delta Tm (LOC_OS01G63280-cb003),thermal shift delta Tm (LOC_OS01G67340-cb003),thermal shift delta Tm (LOC_OS01G70970-cb002),thermal shift delta Tm (LOC_OS02G07810-cb001),thermal shift delta Tm (LOC_OS02G08530-cb003),thermal shift delta Tm (LOC_OS02G14120-cb001),thermal shift delta Tm (LOC_OS02G17970-cb001)
NC(=O)c1ccc2nc(-c3ccc(Oc4ccc(Cl)cc4)cc3)[nH]c2c1 [Chk2 Inhibitor II (BML-277)],0.54 °C,1.86 °C,2.68 °C,-0.46 °C,0.95 °C,0.75 °C,0.45 °C,1.43 °C,0.88 °C,1.84 °C,-0.91 °C,1.95 °C,-0.56 °C,0.87 °C,1.05 °C,0.31 °C,-0.29 °C,0.5 °C,0.13 °C,1.17 °C
CC1(C)CNc2cc(NC(=O)c3cccnc3NCc3ccncc3)ccc21 [Motesanib Diphosphate (AMG-706)],1.13 °C,0.81 °C,0.63 °C,0.38 °C,0.51 °C,0.76 °C,-0.19 °C,0.41 °C,-0.07 °C,-0.22 °C,1.3 °C,1.28 °C,1.09 °C,8.62 °C,-0.45 °C,0.75 °C,0.59 °C,0.61 °C,-0.17 °C,0.6 °C
COc1ccc(CNC(=O)Nc2ncc([N+](=O)[O-])s2)cc1,0.9 °C,0.85 °C,0.34 °C,0.54 °C,3.27 °C,1.49 °C,-4.25 °C,0.63 °C,-0.45 °C,0.42 °C,1.87 °C,0.81 °C,1.38 °C,0.15 °C,0.55 °C,0.54 °C,1.25 °C,1.46 °C,-0.24 °C,1.43 °C
Nc1cccc(S(=O)(=O)N2CCCN(S(=O)(=O)c3ccc4c(c3)OCCO4)CC2)c1,0.49 °C,1.98 °C,0.15 °C,0.22 °C,0.23 °C,0.8 °C,-0.77 °C,3.24 °C,0.46 °C,0.19 °C,0.46 °C,0.53 °C,0.59 °C,-0.02 °C,0.27 °C,0.17 °C,0.54 °C,0.32 °C,0.21 °C,0.7 °C
CN1CCN(CCOc2cc(OC3CCOCC3)c3c(Nc4c(Cl)ccc5c4OCO5)ncnc3c2)CC1 [Saracatinib (AZD0530)],0.88 °C,0.03 °C,0.58 °C,0.11 °C,0.28 °C,0.14 °C,-0.05 °C,0.23 °C,0.26 °C,1.72 °C,0.72 °C,1.51 °C,1.11 °C,0.03 °C,0.29 °C,0.9 °C,0.55 °C,1.2 °C,8.8 °C,0 °C
C=CCc1ccc(O)c(-c2ccc(O)c(CC=C)c2)c1 [Honokiol],0.83 °C,1.12 °C,0.85 °C,0.22 °C,0.9 °C,1.38 °C,1.21 °C,0.93 °C,0.36 °C,1.76 °C,2.73 °C,0.73 °C,1.34 °C,1.12 °C,1.09 °C,0.71 °C,1.8 °C,1.59 °C,0.96 °C,1.32 °C
CNc1nc(Nc2cn(C(C)(C)C#N)nc2C)ncc1C(F)(F)F,0.23 °C,1.65 °C,0.23 °C,0.93 °C,0.11 °C,1.18 °C,-0.3 °C,0.76 °C,0.31 °C,0.37 °C,1.92 °C,1.38 °C,1.27 °C,0.69 °C,0.49 °C,0.2 °C,0.4 °C,0.86 °C,0.65 °C,1.09 °C
CCn1c(C(=O)N(C2CC2)C2CC2)cc2c3c(ncn3C)c(Nc3cc(C)n(C)n3)nc21,0.37 °C,1.05 °C,-0.06 °C,0.41 °C,0.41 °C,1.12 °C,-0.02 °C,0.34 °C,0.23 °C,0.97 °C,1.18 °C,1.11 °C,1.61 °C,0.73 °C,0.2 °C,0.33 °C,0.6 °C,1.47 °C,4.36 °C,1.3 °C
COc1ccc(CCNCc2ccc(OCc3ccc(Cl)nc3)c(OC)c2)cc1OC,0.02 °C,0.3 °C,0.52 °C,0.46 °C,0.35 °C,0.01 °C,0.48 °C,0.52 °C,-0.03 °C,-0.18 °C,1.03 °C,0.8 °C,0.19 °C,-0.28 °C,0.24 °C,0.23 °C,0.28 °C,0.56 °C,0.14 °C,0.22 °C
O=C(O)c1ccc(Nc2ncc3c(n2)-c2ccc(Cl)cc2C(c2c(F)cccc2F)=NC3)cc1,1.36 °C,-0.24 °C,-0.28 °C,0.41 °C,0.03 °C,-0.02 °C,0.1 °C,0.02 °C,-0.16 °C,0.07 °C,0.51 °C,0.82 °C,0.64 °C,-0.31 °C,-0.46 °C,0.46 °C,0.3 °C,0.39 °C,0.88 °C,0.07 °C
